In PubChem BioAssay (NCI):
This is part of a sample that, as a whole, favours compounds with a hit. Of some 83,000 tested, about 20% had one in any assay.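 The test compound was applied at a single concentration to cells in 96-well plates for 48 hours, and percent growth was recorded.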 Unmarked numbers belong to inactive results. Activity calls are given as the source filed them. How the source made its calls: active means growth percent below 10; inactive means the rest.

Test system: HL-60(TB) leukemia
Assay: NCI-60 one-dose screen, 48 h (100 = growth as untreated, 0 = no growth, -100 = all killed)
Details: 10 µM unless noted

| Structure (SMILES) | growth |
| --- | --- |
| O=C(Nc1cccc(C(=O)N2CCc3ccc(Cl)cc32)c1)c1ccco1 | 1.39% (active) |
| CS(=O)(=O)c1ccc(C(=O)N/N=C/c2cccc3ccccc23)cc1 | 37.5% |
| O=C(O)c1cn(C2CC2)c2cc(N3CCN(C(=O)N/N=C/c4cccc5ccccc45)CC3)c(F)cc2c1=O | 97.8% |
| CC(=O)c1cc2ccccc2o1 | 102% |
| Oc1c(I)cc(I)cc1CNCc1ccccn1 | 20.2% |
| COc1ccccc1N1CCN(CCCOc2ccc(C(=O)/C=C3/C(=O)Nc4ccccc43)cc2)CC1 | 52.8% |
| C=C(CNCCO)[C@@H]1CC[C@]2(CO)CC[C@]3(C)[C@H](CC[C@@H]4[C@@]5(C)CCC(N)C(C)(C)[C@@H]5CC[C@]43C)[C@@H]12 (stereo partly drawn) | 32.4% |
| CNC(=O)c1cc(Oc2cccc3nc(NC(=O)Nc4cc(C(F)(F)F)cc(C(F)(F)F)c4)ccc23)ccn1 | 70.5% |
| O=C1C(c2ccccc2)C2C=CC(C2)N1O (stereo not drawn) | 93% |
| NC(=O)NNC(=O)c1ccccc1 | 103% |
| COc1cccc(-c2nn(-c3ccccc3)cc2-c2ccnc(NCCCNS(=O)(=O)c3ccccc3)c2)c1 | 16% |
| O=c1oc2cc(OS(=O)(=O)c3ccccc3)ccc2c2c1CCCCC2 | 18.6% |
| O=S(=O)(NCCO)c1ccc(OCCOc2ccc(S(=O)(=O)NCCO)cc2)cc1 | 68.4% |
| CCOC(=O)Oc1c(OC)cc(C(=O)c2ccc(OC)c(OC(=O)CCl)c2OC)cc1OC | -30.9% (active) |
| CCSc1sc(-c2ccc(C)cc2)nc1[P+](c1ccccc1)(c1ccccc1)c1ccccc1 | -47% (active) |
| CCCNC(=O)Oc1ccc(/C(=C(\C)c2ccccc2)c2ccc(OCCCN(C)C)cc2)cc1 | 65.3% |
| C[C@@H](C(=O)O)c1ccc2c3cc(Cl)ccc3n(Cc3cc(=O)oc4ccc(Cl)cc34)c2c1 | 89.9% |
| COc1ccc(-c2cc(-c3cc(OC)ccc3O)[nH]c(=O)c2C#N)cc1 | 16.9% |
| O=C(CSc1nc2ccccc2c(=O)n1-c1ccccc1)Nc1ccc(C(=O)/C=C/c2ccc(Cl)cc2)cc1 | 99% |
| COc1ccc(-c2cc(C(=O)N3N=C(c4ccc(N)cc4)CC3c3ccc(Cl)cc3)c3cc(OC)ccc3n2)cc1 (stereo not drawn) | 4.62% (active) |
| COc1ccc2[nH]c(=O)c3c4ccccc4cn3c2c1 | -28.4% (active) |

| Structure (SMILES) | growth |
| --- | --- |
| COc1ccc2c(c1)[n+](=O)c(C(=O)/C=C/c1cc(OC)c(OC)c(OC)c1)c(C)n2[O-] | 42.6% |
| NC(CSC(c1ccccc1)(c1ccccc1)c1ccccc1)C(=O)O (stereo not drawn) | -0.908% (active) |
| C1CCCCNCCC1 | 114% |
| C#Cc1cccc(NC(=O)Nc2cccc(N=C=S)c2)c1 | 98.7% [8.25 µM] |
| CC(=O)OC1CC2CCC1(C)C2(C)C (stereo not drawn) | 103% |
| CC/C=C\C[C@H](F)C/C=C1/C(=O)C=C[C@@H]1C/C=C\CCCC(=O)OC | -33.1% (active) |
| COc1ccc(CCl)c(C)c1OC | 99% |
| NCCNc1ccc([N+](=O)[O-])cc1 | 91.9% |
| CN1CCN(Cc2ccc(C(=O)Nc3cncc(C#Cc4cnc(N)c5ccccc45)c3)cc2C(F)(F)F)CC1 | -71.5% (active) |
| Cc1c(CC(=O)Nc2ccccc2)nnn1-c1ccccc1 | 99.3% |
| NC(=NCCCOc1ccc(Cl)cc1)Nc1ccc(C(F)(F)F)cc1 | 94.4% |
| Clc1nccc2c(-c3csc(-c4c[nH]c5ccc(Br)cc45)n3)c[nH]c12 | 9.77% (active) |
| O=C(N/N=C/c1ccccc1Cl)C(=O)Nc1cccc(C(F)(F)F)c1 | 106% |
| Oc1ccc(Cc2ccc(O)c3ncccc23)c2cccnc12 | 5.77% (active) |
| O=C1/C(=C/c2ccc(Br)cc2)COc2ccc(O)c(O)c21 | -23.2% (active) |
| CSc1nc2ccccc2cc1/C=[N+](\[O-])c1ccccc1 | -13.4% (active) |
| NC(=S)CN1CCOCC1 | -12.8% (active) |
| C[C@H]1[C@H]2[C@H]3CC[C@@H]4[C@@]5(C)CC[C@H](O)C(C)(C)[C@@H]5CC[C@@]4(C)[C@]3(C)CC[C@]23CO[C@]1(C)[C@@H](C(=O)/C=C\c1cccnc1)C3 | 47.5% |
| O=C(NCCNc1cc(-c2cn(-c3ccccc3)nc2-c2cccc(O)c2)ccn1)Nc1ccccc1 | 29.9% |
| CCCCCCCCN(CCCCCCCC)CC(O)c1cc(Cl)ccc1OC (stereo not drawn) | 73.4% |
| CCN(CC)CCNc1nc2ccccc2c2c(=O)c3cc(Cl)ccc3sc12 | 78.1% |

| Structure (SMILES) | growth |
| --- | --- |
| O=C(NNC(=S)Nc1ccccc1)c1ccncc1 | 117% |
| COc1cc(C(C)(C)C)cc(OC)c1C(O)(c1c(OC)cc(C(C)(C)C)cc1OC)c1c(OC)cc(C(C)(C)C)cc1OC | -63.7% (active) |
| Cc1[nH]c(C(=O)Nc2ccc(C(N)=O)cc2OC(C)C)c(Cl)c1Cl | 97.1% |
| C#Cc1c(I)n(C2OC(CO[Si](C)(C)C(C)(C)C)C3OC(C)(C)OC32)c(=O)[nH]c1=O (stereo not drawn) | 20.1% |
| Nc1ncc(-c2cnn(C3CCNCC3)c2)cc1-c1nc2ccccc2o1 | -55.5% (active) |
| COc1cc(/C(C)=C(\c2ccc(Cl)cc2)c2ccc(OCCN3CCCC3)cc2)ccc1F | 38.4% |
| O=C1Nc2ccccc2/C1=C/c1cccn1CCCCCn1c2ccccc2c(=O)c2ccccc21 | 47.6% |
| CC1CN(C2CCCCC2)C(=S)N(c2ccccc2)C1=O (stereo not drawn) | 85% |
| Nc1ncnc2c1C(c1ccc(Br)cc1)c1sc3c(F)cccc3c1O2 (stereo not drawn) | 119% |
| CC(=O)OC[Si](C)(C)c1ccccc1 | 100% |
| N#CC1=C(N)Oc2c(c(N)nn2-c2ccccc2)C1c1ccc(Cl)cc1 (stereo not drawn) | 110% |
| C=C(CC(=O)OC)C(C)=O | 95.8% |
| C=CC(O)CCC (stereo not drawn) | 88.3% |
| CC(C)CCSc1nc(-c2ccc(F)cc2)c(C#N)c(N2CCN(C)CC2)n1 | 73.8% |
| C/C(=N\Nc1nc2ccccc2s1)c1ccncn1 | -19.9% (active) |
| Nc1ccc2cc(Br)c3ccccc3c2c1 | 45.6% |
| COc1ccc(C2=C(c3ccccc3)c3ccc(OC(C)=O)cc3OC2(C)C)cc1 | -17.1% (active) |
| CC(C)N(CCOc1ccc(-c2nc3sccn3c2-c2ccnc(S(C)(=O)=O)n2)cc1)C(C)C | 85.8% |
| COc1ccc(C(C)c2cc(OC)c(OC)c(OC)c2)cc1 (stereo not drawn) | -15.6% (active) |
| COc1cc2ncnc(Nc3ccc(S(=O)(=O)Nc4cc(C)on4)cc3)c2cc1OCCCN1CCN(c2ccc(F)cc2)CC1 | 112% |
| CN1C(=O)[C@H]2c3c1cccc3[C@@]13NC(=O)O[C@H]1[C@H](CCC3(C)C)C2(C)C | 97.9% |

| Structure (SMILES) | growth |
| --- | --- |
| COc1ccc(-c2nc(-c3ccccc3)c(-c3ccccc3)n2C2CC2)cc1OC1CCCCC1 | 30% |
| CCCCC(CCCCCC(CCCC)C1NC(C)Cc2cc(OC)c(OC)cc21)C1NC(C)Cc2cc(OC)c(OC)cc21 (stereo not drawn) | -79.7% (active) |
| C=C1CCC2C3(C)COC(c4ccc(NC(C)=O)cc4)OC3CCC2(C)C1C/C=C1/C(=O)OCC1O (stereo not drawn) | 32.8% |
| CC(=O)N1N=C(c2ccc(Cl)cc2)CC1c1sc(Cl)nc1Cl (stereo not drawn) | 89.5% |
| C[C@]12CC[C@@H]3c4cc(OC(F)F)c(OS(N)(=O)=O)cc4CC[C@H]3[C@@H]1CC[C@@H]2OS(N)(=O)=O | 13.1% |
| CN1CCN(C(=O)OCc2nc3c(N4CCOCC4)nc(Cl)nc3n2C)CC1 | -53.4% (active) |
| CCOC(=O)c1cc(C(=O)c2ccc(F)cc2F)n2ccccc12 | 96.4% |
| COC(=O)[C@H](Cc1cn(C)cn1)NC(=O)[C@H](Cc1c[nH]c2ccccc12)NC(=O)Nc1cc(C(F)(F)F)cc(C(F)(F)F)c1 | -54.5% [100 µM] (active) |
| CN(C)C/C=C/C(=O)Nc1cc2c(Nc3cccc(Cl)c3F)ncnc2cc1OCCOC(F)F | 43.2% |
| COc1cc(/C=C/c2cc(/C=C/c3ccc(O)c(OC)c3)[nH]c(=O)n2)ccc1O | 61.3% |
| Nc1nc(N)c2nc(CNc3ccc(C(=O)CC(CCC(=O)O)C(=O)O)cc3)cnc2n1 (stereo not drawn) | 49% |
| c1ccc(-c2nc(Nc3nccnn3)c3ccccc3n2)cc1 | 99.4% |
| CC1(C)[C@@H](O[C@@H]2OC[C@@H](O[C@@H]3O[C@H](CO)[C@@H](O)[C@H](O)[C@H]3O[C@@H]3OC[C@@H](O)[C@H](O)[C@H]3O)[C@H](O)[C@H]2O[C@@H]2O[C@H](CO)[C@@H](O)[C@H](O)[C@H]2O)CC[C@]2(C)[C@H]3CC[C@]45OC[C@@]6(CC[C@](C)(C=O)C[C@H]64)[C@H](O)C[C@@]5(C)[C@]3(C)CC[C@@H]12 | -58.6% (active) |
| Nc1ncnc(Nc2ccc(C(F)(F)F)cc2)n1 | 89.2% |
| FC(F)(F)c1cccc(-c2nnn(Cc3cc(-c4cccc(Cl)c4)no3)n2)c1 | 108% |
| O=C1c2c(c3c4ccccc4[nH]c3c3ccc4ccccc4c23)C(=O)N1CCN1CCNCC1 | 43.6% |
| C=C1CCC2C3(C)COC(C)(C)OC3CCC2(C)C1C/C=C1/C(=O)OCC1Oc1ccccc1OC (stereo not drawn) | 38.6% |
| CCSCC1CC(O)(c2ccccc2)C(c2ccccc2)C(c2ccc(F)cc2)O1 (stereo not drawn) | -12.5% (active) |
| O=c1[nH]c(Nc2ccc(S(=O)(=O)O)cc2)nc2nc(Nc3ccc(NC(=S)Nc4ccccc4)cc3)nc(-c3ccc(O)cc3O)c12 | 120% |
| COc1ccc(-c2nc(N3CCCC3=O)sc2Br)cc1OC | 101% |
